Laboratory results reported in ChEMBL document CHEMBL3988442, “University of Dundee, Small-Polar-MMV Screening Library” (2021).

Assays:
[1] = molecular target: T1, Aspartate--tRNA(Asp/Asn) ligase (Mycobacterium tuberculosis (strain ATCC 25618 / H37Rv)) (UniProt P9WFW3); test: Assay for Asp RNA synthetase-1 from Mycobacterium tuberculosis; format: functional; parameters: scale not given: direction of the effect not stated beside the values; details: 30 µM; note: in the data most compounds retested in dose-response had high values
T1 sequence (whole entry): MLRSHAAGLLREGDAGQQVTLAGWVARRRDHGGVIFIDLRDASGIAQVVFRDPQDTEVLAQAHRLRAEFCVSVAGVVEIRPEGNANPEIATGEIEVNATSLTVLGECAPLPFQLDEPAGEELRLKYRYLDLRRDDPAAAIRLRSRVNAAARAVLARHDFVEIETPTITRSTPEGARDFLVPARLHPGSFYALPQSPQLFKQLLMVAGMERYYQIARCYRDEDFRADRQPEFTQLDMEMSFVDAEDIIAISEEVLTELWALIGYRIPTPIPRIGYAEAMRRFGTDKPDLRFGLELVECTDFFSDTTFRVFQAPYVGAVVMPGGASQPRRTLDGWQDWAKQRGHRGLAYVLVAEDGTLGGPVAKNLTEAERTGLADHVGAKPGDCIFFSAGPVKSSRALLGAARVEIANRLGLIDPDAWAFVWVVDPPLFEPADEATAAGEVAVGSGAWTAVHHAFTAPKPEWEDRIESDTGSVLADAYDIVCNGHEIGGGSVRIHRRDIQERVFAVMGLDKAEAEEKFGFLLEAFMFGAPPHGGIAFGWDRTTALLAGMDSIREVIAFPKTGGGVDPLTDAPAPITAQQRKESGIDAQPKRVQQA

[2] = molecular target: Shiga toxin 2 (Escherichia coli O157:H7) (UniProt P09385+P09386); test: E. coli 0.157:H7 Shiga Toxin SOP - stx2 screening assay; format: functional; parameters: scale not given: direction of the effect not stated beside the values; details: 30 µM

SMILES	Percent Effect [1] [%]	Percent Effect [2] [%]
CCN(CC1CCOC1)C(=O)c1ccccc1NS(=O)(=O)CC (configuration not stated)	-4.47	33.3
Cc1cnn(CC2CCCN2CC(=O)Nc2nc(C)cs2)c1 (configuration not stated)	1.62	-8.49
O=C(NC1CCCC1)NC1CCC(C(=O)N2CCSCC2)CC1 (configuration not stated)	1.78	-37.4
CCOc1ccccc1OC1CCN(C(=O)c2cc[nH]n2)CC1	0.989	39.1
Cc1cccnc1C(=O)N1CCCCC1c1[nH]ncc1S(C)(=O)=O (configuration not stated)	5.01	6.84
Cc1ccc(C(=O)Nc2cc(C(C)C)n[nH]2)cn1	2.73	1.39
CC1c2ncc(Cn3cncn3)n2CCN1C1CCOCC1 (configuration not stated)	2.5	-1.95
Cc1ncc2c(n1)CCCC2NC(=O)c1ccncc1 (configuration not stated)	2.71	-63.8
Cc1cnn(C2CCCN(C(=O)Cc3ccc(-n4cccn4)cc3)C2)c1 (configuration not stated)	-4.37	4.84
O=C(NCc1csc(Br)c1)c1ccc(=O)[nH]n1	-0.83	-13.6
c1cnn(CC2CN(CC3CCCC3)CCO2)c1 (configuration not stated)	-6.1	-0.337
